# In PubChem BioAssay (NCI):
# Compounds without any hit were thinned out: in the full panel of roughly 83,000, 20% have a hit.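 Method: cells in 96-well plates; compound added at one concentration; 48 h incubation; percent growth measured; values under 10 scored active.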 A number with no mark means an inactive call. Active and inactive are the calls of the source.
# Legend:
# Experiment in all cases: NCI-60 one-dose screen, 48 h (100 = growth as untreated, 0 = no growth, -100 = all killed)
# Details in all cases: 10 µM unless noted
# SN12C renal = tested on: SN12C renal
# UO-31 renal = tested on: UO-31 renal
# TK-10 renal = tested on: TK-10 renal
# ACHN renal = tested on: ACHN renal
# A498 renal = tested on: A498 renal
# CCRF-CEM leukemia = tested on: CCRF-CEM leukemia
# MOLT-4 leukemia = tested on: MOLT-4 leukemia
# SR leukemia = tested on: SR leukemia
# CAKI-1 renal = tested on: CAKI-1 renal
SMILES,growth (SN12C renal),growth (UO-31 renal),growth (TK-10 renal),growth (ACHN renal),growth (A498 renal),growth (CCRF-CEM leukemia),growth (MOLT-4 leukemia),growth (SR leukemia),growth (CAKI-1 renal)
CCCCCCOc1ccc(/C=N/NC(N)=S)cc1,22.2%,17.8%,54.3%,61.6%,99.7%,6.97% (active),7.23% (active),69.5%,–
CN(C(=O)c1ccccc1)N(C)C(=O)c1ccccc1,105%,93.2%,105%,106%,100%,–,88.6%,92.8%,–
COc1ccc(-c2nnc(COc3ccc(NC(=O)Nc4cc(C(F)(F)F)cc(C(F)(F)F)c4)cc3F)o2)cc1,5.21% (active),-4.7% (active),15.3%,11%,-1.78% (active),–,8.94% (active),-13.2% (active),12.3%
COc1ccc(-n2nnc(C(=O)O)c2-c2cc(OC)c(OC)c(OC)c2)cc1,105%,110%,93.2%,105%,–,105%,94%,85.4%,102%
COc1ccc(COC(C)=O)cc1,124%,97.2%,126%,99.1%,88.7%,86.4%,–,112%,105%
O=C1/C(=C/c2ccc([N+](=O)[O-])o2)Oc2ccc(Cl)cc21,-41.6% (active),-86.1% (active),-59.8% (active),-61% (active),108%,–,-12.4% (active),5.52% (active),3.65% (active)
Nc1ccc2c(c1)/C(=N/O)c1cc([N+](=O)[O-])ccc1-2,86.2%,21.7%,57.6%,58.7%,–,25%,25.6%,9.6% (active),46.6%
OC(Cc1cccnc1)c1ccccc1 (centres undefined),99.3%,93.3%,109%,101%,86.5%,–,–,92.6%,119%
COc1ccc(/C(=C2\O[C@@H]([C@H](O)CO)[C@H]3OC(C)(C)O[C@@H]23)c2cc(OC)c(OC)c(OC)c2)cc1O,95.6%,90.1%,106%,78.5%,–,95.3%,78.1%,-13% (active),105%
O=C(C(=O)N1CCCCC1)c1ccc(OC2OC(CO)C(O)C(O)C2O)cc1 (centres undefined),98.9%,105%,107%,107%,126%,–,87.7%,101%,94.4%
O=C(Nc1nc(-c2ccc(Cl)cc2)cs1)c1cc(O)c(O)c(O)c1,22.6%,6.01% (active),–,–,77.1%,8.08% (active),4.68% (active),0.551% (active),8.69% (active)
N#CCCN(CCO)c1ccccc1,97.6%,89.5%,93.7%,–,96.4%,–,90%,86.3%,–
CCOC(=O)c1c(NC(=O)C2CCCCC2C(=O)O)sc2c1CCCC2 (centres undefined),104%,81.4%,–,98.2%,109%,99.6%,105%,111%,92.7%
CC(C)COCC(CN(Cc1ccccc1)c1ccccc1)N1CCCC1 (centres undefined),–,37%,29.9%,–,83.3%,–,–,51.8%,57.1%
C[C@]12CC[C@@H]3c4ccc(O)cc4CC[C@H]3[C@@H]1CC[C@@H]2NS(=O)(=O)c1cccc(Br)c1,69.8%,36.3%,–,58.9%,65%,–,36.3%,27.1%,62.9%
CN(C)c1cccc2c(S(=O)(=O)N[C@H]3CC[C@H]4[C@@H]5CCc6cc(O)ccc6[C@H]5CC[C@]34C)cccc12,25.4%,10.7%,–,30.8%,49%,–,17.3%,-16.1% (active),15.5%
COC(=O)c1ccc2c(c1)nc(-c1ccc(O)c(OC)c1)n2-c1cc(C(C)(C)C)[nH]n1,97.7%,50.9%,–,108%,90.5%,93.1%,81.2%,–,–
O=C(/C=C/c1ccc(Cl)cc1)c1ccccc1,98%,88.3%,–,110%,87.5%,87.9%,96.7%,23.1%,101%

SMILES,growth (SN12C renal),growth (UO-31 renal),growth (TK-10 renal),growth (ACHN renal),growth (A498 renal),growth (CCRF-CEM leukemia),growth (MOLT-4 leukemia),growth (SR leukemia),growth (CAKI-1 renal)
COc1cc(/C=C/C(=O)Nc2ccc3c(c2)/C(=C\c2cccn2C)C(=O)N3)cc(OC)c1OC,41.2%,28.3%,–,54.9%,46.8%,31.9%,50.8%,16.2%,52.1%
O=C1/C(=C/c2ccc([N+](=O)[O-])s2)Oc2ccc(Br)cc21,-32.5% (active),-87.4% (active),–,-64% (active),-32.8% (active),-3.33% (active),-16.8% (active),7.74% (active),-16.3% (active)
COc1cc(C2=NN(C(C)=O)C(c3ccc(OC(C)=O)cc3OC(C)=O)O2)c(OC(C)=O)c2ccccc12 (centres undefined),19.1%,5.38% (active),–,16.3%,25.2%,-1.14% (active),-2.56% (active),2.88% (active),8.08% (active)
Clc1ncn[nH]1,103%,89.9%,–,–,106%,103%,105%,94%,92.5%
COc1cc2c(-c3nc4cc(Cl)c(F)cc4s3)cc(=O)oc2c(C)c1OC,-73.8% (active),-94.4% (active),–,-83.8% (active),8.7% (active),-72.5% (active),-43% (active),-53.9% (active),-78.5% (active)
CCCCCCCCCCCCCCCCCc1nccn1CCO,52.2%,47.5%,112%,–,72.5%,79.7%,65.6%,–,–
N#Cc1cccc(/C=C(/C(=O)c2ccccc2)c2ccccc2)c1,49.4%,49.3%,–,45%,74.3%,2.7% (active),4.97% (active),3% (active),55.5%
O=C(/C(=C/c1ccc([N+](=O)[O-])cc1)c1ccccc1)c1ccccc1,35.1%,43.1%,–,40.9%,77%,0.582% (active),-2.9% (active),0.152% (active),48.6%
Cc1cc2c(C#N)n3c(c2cc1C)C(=O)C(c1ccccc1)Oc1ccccc1-3 (centres undefined),27.8%,14.5%,–,32.6%,41.2%,19.4%,69.2%,7.67% (active),33.1%
N#Cc1c2ccccc2c2n1-c1ccccc1OC(c1ccccc1)C2=O (centres undefined),15.4%,11.2%,–,29%,30.6%,6.32% (active),–,-7.43% (active),30.6%
COc1ccc(-c2csc(NC(=O)c3cc(O)c(O)c(O)c3)n2)cc1,64.8%,30.3%,–,36%,112%,18.5%,28%,14.5%,38.6%
C[C@]12CC[C@@H]3c4ccc(O)c([N+](=O)[O-])c4CC[C@H]3[C@@H]1CC[C@@H]2NS(=O)(=O)c1ccc(C(F)(F)F)cc1,17.8%,-90.1% (active),46.5%,–,46.3%,18.3%,3.51% (active),-8.8% (active),–
Nc1nonc1-c1nc2ccccc2n1CC(=O)Nc1ccc2c(c1)COC2=O,92.2%,60.6%,94.7%,–,63.7%,–,101%,–,74.5%
O=C(Nc1ccc(OCc2nnc(-c3ccccc3)o2)c(F)c1)Nc1ccc(Cl)c(C(F)(F)F)c1,16.1%,-19% (active),33.7%,–,18%,18.9%,–,0.0728% (active),16.4%
CCOC(=O)/C(=C/c1ccccc1)C(=O)c1ccccc1,72.6%,53.1%,–,70.5%,87.5%,3.43% (active),33.1%,6.68% (active),78.1%
Cn1cc(-c2csc(-c3cn(C)c4ncccc34)n2)c2cccnc21,93.1%,91.9%,–,99.7%,76.1%,87.3%,95.7%,–,83.3%
N#Cc1c(N)[nH]c(S)c1C#N,108%,88.2%,–,93.6%,76.2%,102%,108%,97.8%,98.5%
